Reference: paper PMC5540273 (PLoS ONE, 2017)

Experiments:
Conditions in all cases: concentration: 1 μM, replicates: in singlicate; n = 1
CDK8 = test system: CDK8
CDK9 = test system: CDK9
CDKL1 = test system: CDKL1
CDKL2 = test system: CDKL2
CDKL3 = test system: CDKL3
CDKL5 = test system: CDKL5
CHEK1 = test system: CHEK1
CHEK2 = test system: CHEK2
CIT = test system: CIT
CLK1 = test system: CLK1
CLK2 = test system: CLK2
CLK3 = test system: CLK3
CLK4 = test system: CLK4
CSF1R-autoinhibited = test system: CSF1R-autoinhibited
CSF1R = test system: CSF1R
CSK = test system: CSK
CSNK1A1L = test system: CSNK1A1L
CSNK1A1 = test system: CSNK1A1
CSNK1D = test system: CSNK1D
CSNK1E = test system: CSNK1E
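Further: KINOMEscan kinase panel screen.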

SMILES | %Inh (CDK8) [%] | %Inh (CDK9) [%] | %Inh (CDKL1) [%] | %Inh (CDKL2) [%] | %Inh (CDKL3) [%] | %Inh (CDKL5) [%] | %Inh (CHEK1) [%] | %Inh (CHEK2) [%] | %Inh (CIT) [%] | %Inh (CLK1) [%] | %Inh (CLK2) [%] | %Inh (CLK3) [%] | %Inh (CLK4) [%] | %Inh (CSF1R-autoinhibited) [%] | %Inh (CSF1R) [%] | %Inh (CSK) [%] | %Inh (CSNK1A1L) [%] | %Inh (CSNK1A1) [%] | %Inh (CSNK1D) [%] | %Inh (CSNK1E) [%]
O=C1NC(=O)C(c2ccccc2Cl)=C1Nc1cccc(Cl)c1 [SB-342409] | 0 | 0 | 16 | 11 | 0 | 0 | 7 | 0 | 7 | 54 | 73 | 7 | 28 | 0 | 33 | 0 | 9 | 0 | 16 | 17
COc1ccc(C2=C(Nc3cccc(O)c3)C(=O)NC2=O)cc1 [SB-390766] | 0 | 0 | 0 | 7 | 32 | 3 | 2 | 0 | 4 | 86 | 84 | 22 | 85 | 0 | 0 | 15 | 7 | 0 | 94 | 20
Cc1ccc(-c2ccc3occ(-c4ccc(S(C)=O)cc4)c3c2)nn1 (centres unmarked) | 0 | 0 | 35 | 0 | 13 | 0 | 0 | 11 | 0 | 0 | 0 | 0 | 70 | 13 | 0 | 1 | 0 | 0 | 0 | 0
CN(c1ccc(NC(=O)Nc2cccc(Cl)c2)cc1)c1ccnc(N)n1.Cl [GW830707] | 85 | 0 | 0 | 39 | 0 | 0 | 0 | 7 | 9 | 0 | 0 | 0 | 0 | 0 | 99.5 | 7 | 0 | 0 | 18 | 0
COc1cc(Nc2ccnc3cc(-c4ccncc4)ccc23)cc(OC)c1OC.Cl [GW494610] | 43 | 0 | 100 | 8 | 11 | 0 | 0 | 0 | 41 | 9 | 0 | 0 | 29 | 22 | 49 | 79 | 18 | 11 | 46 | 38
Cl.Cl.NC(CNC(=O)c1cc(Br)c(-c2ccnc3[nH]ccc23)s1)c1ccccc1 (centres unmarked) [GSK1322949] | 60 | 15 | 12 | 26 | 0 | 5 | 0 | 46 | 98.1 | 90.9 | 88 | 73 | 91.5 | 7 | 29 | 0 | 47 | 87 | 89 | 90.8
Cc1ccc(C)c(NC(=O)Nc2ccc(C)c(-c3ccc(C(=O)Nc4ccncc4)cc3)c2)c1 [GSK1398473] | 4 | 0 | 0 | 42 | 0 | 24 | 22 | 0 | 96.1 | 24 | 0 | 3 | 0 | 0 | 89 | 0 | 11 | 0 | 0 | 30
CCNc1nccc(-c2c(-c3ccc(F)cc3)ncn2C2CCN(C)CC2)n1 | 0 | 0 | 30 | 0 | 0 | 0 | 7 | 0 | 30 | 35 | 45 | 0 | 13 | 0 | 0 | 25 | 56 | 93 | 98.6 | 99.9
CSc1ccc(NC2=C(c3ccc(Cl)cc3)C(=O)NC2=O)cc1 [SB-317658] | 0 | 0 | 0 | 0 | 0 | 0 | 0 | 13 | 0 | 17 | 26 | 0 | 19 | 0 | 30 | 21 | 0 | 20 | 1 | 6
Cc1ccc(Nc2ccnc(Nc3ccc(C)c(F)c3)n2)cc1O.Cl [GW582868] | 0 | 0 | 9 | 40 | 0 | 0 | 0 | 0 | 28 | 13 | 86 | 3 | 14 | 25 | 29 | 0 | 12 | 0 | 0 | 19
CC(C)(C)c1ccc(C(=O)Nc2cn3cc(-n4ccnc4)ccc3n2)cc1 | 5 | 3 | 29 | 0 | 18 | 7 | 0 | 0 | 44 | 92.4 | 79 | 16 | 84 | 0 | 46 | 0 | 34 | 60 | 84 | 70
Nc1ncc(-c2ccc3nccc(-c4ccncc4)c3c2)cc1S(=O)(=O)N1CCCCC1 [GSK1693850] | 45 | 5 | 0 | 27 | 0 | 0 | 1 | 23 | 31 | 81 | 67 | 49 | 72 | 0 | 4 | 0 | 0 | 0 | 24 | 54
Fc1cc(Cl)ccc1Nc1ccnc2cc(-c3ccc(CN4CCOCC4)o3)ccc12 [GW560109] | 0 | 0 | 0 | 58 | 0 | 0 | 12 | 46 | 43 | 17 | 0 | 0 | 15 | 7 | 94.2 | 33 | 0 | 11 | 19 | 4
Cn1cc(-c2ccc3c(c2)CCN3C(=O)Cc2cc(F)cc(F)c2F)c2c(N)ncnc21 [GSK2634140] | 88 | 3 | 8 | 29 | 0 | 3 | 9 | 0 | 36 | 16 | 0 | 24 | 16 | 0 | 87 | 0 | 17 | 0 | 13 | 47
c1ccc(Oc2ccc(Nc3ccnc4cc(-c5ccc(CN6CCCCC6)o5)ccc34)cc2)nc1 [GW567143] | 14 | 0 | 0 | 12 | 0 | 19 | 0 | 74 | 6 | 1 | 0 | 0 | 6 | 0 | 54 | 71 | 12 | 1 | 10 | 13
Cc1ccccc1CC(=O)N1CCc2cc(-c3cn(C)c4ncnc(N)c34)ccc21 [GSK2603346] | 83 | 0 | 0 | 17 | 0 | 0 | 18 | 0 | 32 | 15 | 0 | 6 | 0 | 0 | 89 | 0 | 22 | 9 | 9 | 84
O=C(Nc1c(F)cccc1F)c1cc(C(=O)c2ccccc2F)c[nH]1 [GSK1326180] | 14 | 0 | 0 | 7 | 0 | 0 | 0 | 11 | 5 | 22 | 0 | 2 | 0 | 32 | 1 | 0 | 5 | 16 | 0 | 20

SMILES | %Inh (CDK8) [%] | %Inh (CDK9) [%] | %Inh (CDKL1) [%] | %Inh (CDKL2) [%] | %Inh (CDKL3) [%] | %Inh (CDKL5) [%] | %Inh (CHEK1) [%] | %Inh (CHEK2) [%] | %Inh (CIT) [%] | %Inh (CLK1) [%] | %Inh (CLK2) [%] | %Inh (CLK3) [%] | %Inh (CLK4) [%] | %Inh (CSF1R-autoinhibited) [%] | %Inh (CSF1R) [%] | %Inh (CSK) [%] | %Inh (CSNK1A1L) [%] | %Inh (CSNK1A1) [%] | %Inh (CSNK1D) [%] | %Inh (CSNK1E) [%]
O=C(Nc1n[nH]c2cc(-c3cccs3)ccc12)C1CC1 [SB-731284] | 15 | 3 | 50 | 98.1 | 0 | 14 | 0 | 0 | 24 | 0 | 21 | 13 | 0 | 0 | 0 | 13 | 0 | 20 | 0 | 8
Cl.N#CCc1ccc(Nc2nccc(Nc3ccc(Oc4ccccc4)cc3)n2)cc1 [GW639905] | 0 | 0 | 3 | 55 | 0 | 0 | 38 | 0 | 41 | 23 | 9 | 0 | 3 | 7 | 35 | 31 | 0 | 0 | 0 | 8
COC(=O)Nc1nc2ccc(Oc3ccc(NC(=O)Nc4cc(C(F)(F)F)ccc4F)cc3)cc2[nH]1.Cl [GW654607] | 84 | 0 | 21 | 96.7 | 100 | 0 | 0 | 16 | 87 | 52 | 0 | 0 | 48 | 30 | 99.8 | 0 | 0 | 0 | 0 | 13
Nc1ncc(-c2cn[nH]c2)c2scc(-c3ccc4c(c3)CCN4C(=O)Cc3ccccc3)c12 [GSK2593067] | 37 | 0 | 0 | 28 | 0 | 0 | 0 | 0 | 0 | 40 | 0 | 0 | 55 | 51 | 99.9 | 68 | 9 | 0 | 4 | 32
COc1cccc(C2=C(Nc3cccc(O)c3)C(=O)NC2=O)c1 [SB-390771] | 17 | 0 | 86 | 7 | 0 | 0 | 0 | 0 | 4 | 73 | 61 | 17 | 72 | 45 | 37 | 100 | 10 | 0 | 32 | 29
Cc1cccc(Nc2nc(N[C@H]3CCCC[C@H]3N)ncc2C(N)=O)c1.Cl [GSK986310] | 0 | 17 | 9 | 28 | 0 | 0 | 57 | 1 | 66 | 42 | 28 | 27 | 24 | 0 | 78 | 12 | 59 | 46 | 50 | 64
Cc1ccc(O)cc1Nc1ccnc2ccc(C(C)(C)C)cc12 [GW856805] | 0 | 12 | 24 | 0 | 17 | 10 | 9 | 3 | 25 | 0 | 26 | 0 | 3 | 0 | 32 | 53 | 20 | 40 | 13 | 1
CN(c1ccc(F)c(NC(=O)c2cccc(OC(C)(C)C#N)c2Cl)c1)c1ccc2nc(NC(=O)C3CC3)sc2n1 | 2 | 0 | 0 | 27 | 0 | 0 | 0 | 13 | 93.7 | 0 | 0 | 0 | 0 | 17 | 99.8 | 16 | 14 | 9 | 0 | 0
COc1ccc(NC(=O)c2ccoc2)cc1-c1ccc(C(=O)NCC2CC2)cc1 [GW810437] | 38 | 16 | 11 | 0 | 2 | 6 | 0 | 0 | 0 | 0 | 16 | 0 | 6 | 3 | 7 | 0 | 8 | 0 | 0 | 3
CN(C)c1ncnc2nc[nH]c12 [SKF-31736] | 35 | 0 | 23 | 4 | 0 | 19 | 0 | 0 | 12 | 8 | 23 | 0 | 0 | 0 | 6 | 0 | 0 | 0 | 0 | 4
CC(C)NCC(Cc1ccccc1)NC(=O)c1cc(Br)c(-c2ccnc3[nH]ccc23)s1.Cl.Cl (centres unmarked) [GSK1383281] | 34 | 0 | 17 | 11 | 0 | 0 | 0 | 39 | 53 | 40 | 44 | 22 | 25 | 0 | 46 | 6 | 5 | 0 | 26 | 33
COc1cccc(CC(=O)N2CCc3cc(-c4cn(C)c5ncnc(N)c45)ccc32)c1 [GSK2608899] | 96.6 | 12 | 1 | 4 | 0 | 0 | 0 | 0 | 5 | 29 | 0 | 13 | 0 | 0 | 96.9 | 14 | 8 | 0 | 39 | 77
CN(c1ccc(NC(=O)N2CCN(CCCN3CCOCC3)CC2)cc1)c1ccnc(Nc2ccc(CS(C)(=O)=O)cc2)n1.Cl [GW830899] | 44 | 0 | 100 | 9 | 0 | 0 | 0 | 0 | 16 | 7 | 0 | 0 | 0 | 0 | 66 | 24 | 79 | 25 | 5 | 0
Cc1cccc(Nc2nc(NCCN)ncc2C(N)=O)c1 [GSK1292139] | 37 | 0 | 0 | 7 | 0 | 0 | 82 | 75 | 80 | 23 | 22 | 47 | 0 | 23 | 88 | 22 | 76 | 72 | 52 | 84
CN(c1ccc2c(c1)nc(NCc1ccccc1)n2C)c1ccnc(Nc2ccc(CS(C)(=O)=O)cc2)n1.Cl [GW811603] | 79 | 15 | 20 | 0 | 16 | 9 | 0 | 0 | 55 | 31 | 0 | 43 | 0 | 80 | 100 | 14 | 0 | 36 | 0 | 18
COc1cccc2c(-c3ccncc3)c(-c3ccc(F)cc3)nn12 [GW468513] | 42 | 0 | 2 | 38 | 0 | 0 | 0 | 0 | 98 | 6 | 0 | 6 | 17 | 24 | 0 | 0 | 50 | 93.6 | 90.7 | 99.8
Cc1ccc(NC(=O)c2ccc(Cl)c(Cl)c2)cc1-c1ccc(C(=O)Nc2ccncc2)cc1 [GSK1398460] | 0 | 2 | 1 | 13 | 0 | 4 | 22 | 0 | 97.6 | 39 | 0 | 17 | 17 | 7 | 99.9 | 1 | 8 | 0 | 7 | 18
